Bioassay records (PubChem)
Compounds with a hit are over-represented: about 1.6% of the library has one in this group of screens.
KCNQ2 enhance = enhances the rat KCNQ2 potassium channel; 310,000 tested, 0.54% active; O88943; CHO-K1 KCNQ2, FluxOR thallium flux fluorescence; stronger effect = higher value; B-score at 10 µM; AID 2239;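 active = fluorescence ratio B-score at least 3 SD of library B-scores, with initial fluorescence B-score within 3 of them, cut at about 5.3 in these data; same plate scores as AID 2156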;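 also: B-score of peak minus minimum over baseline fluorescence ratio after K+ and Tl+ stimulus; positive B-score means potentiation of KCNQ2 with more thallium influx and brighter signal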
Target sequence (O88943 whole entry, looked up): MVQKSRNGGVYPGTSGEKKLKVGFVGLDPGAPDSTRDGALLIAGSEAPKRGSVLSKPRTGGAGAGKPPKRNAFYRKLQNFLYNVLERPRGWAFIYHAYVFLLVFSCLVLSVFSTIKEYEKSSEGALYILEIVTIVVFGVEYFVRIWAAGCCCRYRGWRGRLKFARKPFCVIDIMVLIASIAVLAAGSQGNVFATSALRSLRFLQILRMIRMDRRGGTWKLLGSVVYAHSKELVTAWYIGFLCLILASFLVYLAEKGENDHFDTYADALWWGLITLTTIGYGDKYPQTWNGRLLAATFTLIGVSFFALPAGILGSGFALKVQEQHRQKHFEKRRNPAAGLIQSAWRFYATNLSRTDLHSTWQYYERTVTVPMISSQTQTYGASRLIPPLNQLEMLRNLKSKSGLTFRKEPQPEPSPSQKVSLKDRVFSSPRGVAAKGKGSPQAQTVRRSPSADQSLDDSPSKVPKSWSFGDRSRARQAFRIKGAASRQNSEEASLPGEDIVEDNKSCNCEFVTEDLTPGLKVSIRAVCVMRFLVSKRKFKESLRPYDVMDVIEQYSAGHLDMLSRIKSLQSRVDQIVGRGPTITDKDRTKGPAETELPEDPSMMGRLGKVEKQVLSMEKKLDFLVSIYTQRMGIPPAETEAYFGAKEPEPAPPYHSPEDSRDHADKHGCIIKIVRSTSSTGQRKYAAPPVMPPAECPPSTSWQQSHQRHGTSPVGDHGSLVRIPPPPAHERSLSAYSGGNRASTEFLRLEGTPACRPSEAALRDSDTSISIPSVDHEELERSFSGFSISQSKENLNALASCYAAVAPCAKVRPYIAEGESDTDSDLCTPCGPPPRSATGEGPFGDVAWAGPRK
KCNQ2 block = KCNQ2 (rat) channel inhibition. O88943. CHO-K1 KCNQ2, FluxOR thallium flux, 20 min; stronger effect = lower value. B-score at 10 µM. 310,000 tested, 1.1% active. AID 2156;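 active = fluorescence ratio B-score at most minus 3 library SDs, with starting brightness B-score within 2 library SDs, cut at about -5.5 in these data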
Hits are given with their value; - = inactive; . = no result given.

SMILES	KCNQ2 enhance	KCNQ2 block
COc1cccc(N(CC(=O)NC2CCCCC2)C(=O)CCCC(=O)Nc2ccccn2)c1	.	-
COc1cc(C(=O)Nc2nnc(CC(C)C)s2)c([N+](=O)[O-])cc1OC	-	-
COc1ccccc1C(=O)C1CCCN(C(=O)c2ccccn2)C1 (configuration not stated)	.	-
O=C(NCC(c1ccc(F)cc1)N1CCOCC1)c1cc(F)c(F)c(F)c1F (configuration not stated)	.	-
Nc1nc2ccccc2n1CCOc1ccc(Cl)cc1	-	-
CC1Cc2ccccc2N1C(=S)NC(=O)c1ccc(Cl)cc1Cl (configuration not stated)	21	-
Cc1occc1C(=O)NNC(=O)CN1C(=O)NC(C)(c2ccccc2)C1=O (configuration not stated)	-	-
O=C(CSC1=NS(=O)(=O)c2ccccc21)Nc1ccccc1	-	-6.4
COc1ccccc1NS(=O)(=O)c1cc(C(=O)NCC(C)(C)N2CCOCC2)ccc1C	6.67	-
CC(C)(C)c1ccc(NC(=O)CNC2CCCc3ccccc32)cc1 (configuration not stated)	-	-6.9
C/C(=C/CCC(C)C1CCC2(C)C3CCC4C(C)(C)C(=O)CCC4(C)C3=CCC12C)C(=O)O (configuration not stated)	-	-
O=C(COc1ccc(Br)cc1)N1CCC(c2ccccc2)C1 (configuration not stated)	-	-5.6
C=C(C)c1cccc(C(C)(C)NC(=O)NC2CCN(Cc3ccccc3)CC2)c1	-	-
Cc1ccc(C(=O)OCC(=O)N(CCc2ccccc2)Cc2ccccc2)cc1S(=O)(=O)N1CCOCC1	-	-6
CCC1(c2ccccc2)C(=O)N(C(=O)OC(C)(C)C)N1C(=O)OC(C)(C)C (configuration not stated)	-	-6.5
COc1cc(C(=O)NC(C)Cc2ccccn2)ccc1OC1CCN(C(C)=O)CC1 (configuration not stated)	.	-
O=C(COc1cccc2ccccc12)Nc1cc(Cl)ccc1C(=O)O	-	-
Cc1ccc(C(=O)N(CCc2ccccc2)Cc2ccccc2)cc1S(=O)(=O)N1CCCCC1	-	-8.1
Fc1cccc(-c2cc3nc4c(c(N5CCC6(CC5)OCCO6)n3n2)CCCC4)c1	-	-6.6
COc1ccccc1-c1cc(C(=O)NC2CCN(C)CC2)c2ccc(Cl)c(C)c2n1	-	-5.8
CCOc1ccc(S(=O)(=O)N2CCCC(C(=O)NCCN3CCOCC3)C2)cc1Cl (configuration not stated)	-	-
CCOc1ccc(OCCC(=O)OCC(=O)Nc2ccc3c(c2)OCCO3)cc1	.	-
CCCN1C(=O)C2(C(C(=O)c3ccc(C)o3)=C(O)C(=O)N2CCCOC)c2ccccc21 (configuration not stated)	.	-
O=C(C1=C[C@@H](C2CC2)C[C@@H](OCCCCO)O1)N1CCN(Cc2ccccc2)CC1	.	-
Oc1ccc2ccccc2c1CN1CCN(c2ccccc2F)CC1	13	-
SMILES	KCNQ2 enhance	KCNQ2 block
COCCCNCCCOc1ccc(C(C)(C)c2ccccc2)cc1	-	-
Cc1nn(-c2ccc(F)cc2)c(-n2cccc2)c1C(=O)N1CCN(C(=O)c2ccco2)CC1	.	-
Cn1c2ccccc2c(=O)c2ccc(-c3ccc4c(c3)OCO4)cc21	.	-
Cc1ccc(NC(=S)/C(=C(\[O-])c2ccc(Cl)s2)[n+]2cccc(CO)c2)cc1C	-	-7.8
O=C(CCSCc1ccccc1F)N1CCN(c2ccccn2)CC1	.	-
CCOC(=O)c1cc2c(c(CSc3nc4ccccc4c(=O)n3Cc3ccco3)c1)OCOC2	-	-5.6
CC(C)(C)C(=O)Nc1ccccc1C(=O)NCc1cccnc1	-	-
CC1=NNC(=O)C1Cc1ccccc1C (configuration not stated)	.	-
CC(C)NC(=O)C1CCN(C2CCN(C(=O)c3cc4c(s3)CCCCC4)CC2)CC1	.	-
O=C(NCCN1CCOCC1)C1CCN(S(=O)(=O)N2CCCC2)CC1	-	-
Cc1ccc(CNCCCSc2nc(C)cc(C)n2)cc1	.	-
CC(NC(=O)c1cccs1)C1CCCO1 (configuration not stated)	-	-
O=C(Cn1ncc2c(=O)oc3ccccc3c21)NCC1CCCO1 (configuration not stated)	-	-
CC(c1ccccc1C(O)c1ccccc1)N(C)C (configuration not stated)	-	-
O=C(Nc1nnc(C2=COCCO2)o1)c1cccc(F)c1	-	-
N#C/C(=C/c1ccc(N2CCCCCC2)o1)c1ccc(F)cc1	-	-7.01
NC1=NC(=O)C(CC(=O)Nc2ccc3c(c2)OCO3)S1 (configuration not stated)	-	-
CCN(CC)CCNC(=O)c1ccc(NC(=O)/C=C/c2ccc3ccccc3n2)cc1	-	-
COc1ccc(CCNC(=O)Cc2ccc([N+](=O)[O-])cc2)cc1OC	.	-
CCC1=NN(C(=O)c2ccc(Cl)cc2)C(O)(c2ccc(C)cc2)C1 (configuration not stated)	-	-
Cc1ccc(C(C(=O)NCc2ccc(F)cc2)N(C(=O)c2csnn2)C2CC2)cc1 (configuration not stated)	.	-
Cn1c(/N=C/c2c(O)ccc3ccccc23)nc2ccccc21	9.91	-
COCCn1cnc2c1c(=O)n(CC(=O)NCC(F)(F)F)c(=O)n2Cc1ccccc1	-	-
OCCNCc1cc(Br)ccc1OCc1ccc(Cl)cc1	-	-
COc1ccc(-c2cc(C(F)(F)F)nc(N3CCN(Cc4ccccc4)CC3)n2)cc1OC	-	-5.6
SMILES	KCNQ2 enhance	KCNQ2 block
CCC(C)(C)NC(=O)C(c1ccc(C)cc1)N(CC1CCCO1)C(=O)CNC(=O)c1cccs1 (configuration not stated)	-	-5.81
CCCCN=C(Nc1ccc(Cl)cc1)c1cccnc1	-	-
Cc1ccc(NC(=O)NC2=N/C(=C(/C#N)C(=O)N3CCCC3)c3ccccc32)cc1	-	-7
O=C(COC(=O)C1=COCCO1)NC1CCCCC1	-	-
COc1cc(NS(=O)(=O)c2ccc3c(c2)oc(=O)n3C)cc(OC)c1OC	.	-
COc1ccc(C(=O)Nc2ccccc2-c2ccccc2)cc1Cl	-	-6.2
Cc1cc2ccccc2nc1SCC(=O)NC1CCCC1	-	-
Cc1nnc(SCC(=O)Nc2ccc(O)cc2)c2ccccc12	-	-5.6
Cc1cc(C)n(-c2nc(-n3nc(C)cc3C)c3c4c(sc3n2)COC(C)(C)C4)n1	-	-8
O=c1[nH]cnc(O)c1C(c1ccc2c(c1)OCO2)c1c(O)nc[nH]c1=O	.	-
CC1(c2ccccc2)CC(C)(C)N2C(=O)C3(C(C#N)=C(N)Oc4cc(O)ccc43)c3cccc1c32 (configuration not stated)	-	-
Nc1c(C(=O)c2ccccc2)sc2snc(SCC(=O)c3ccccc3)c12	-	-5.95
N=c1c2c(-c3ccccc3)c(-c3ccccc3)n(Cc3ccco3)c2ncn1CCCO	.	-
CC(C)Cn1c(-c2cc([N+](=O)[O-])ccc2Cl)nc2c1c(=O)[nH]c(=O)n2Cc1ccccc1	7.44	-
Cc1ccc2nc3c(cc2c1)c(NC(=O)c1ccccn1)nn3CC(C)C	-	-7.48
CCCCNC(=O)c1ccccc1SCc1c(C)noc1C	-	-
C(=N\NC(=Nc1ccccc1)c1ccccn1)/c1ccccn1	.	-
COc1cc(C=O)ccc1OCC(=O)Nc1ccc2c(c1)OCO2	-	-
COc1ccc(C2/C=C\CN(C(=O)Nc3ccccc3-c3ccccc3)CC(=O)N2Cc2ccc(F)cc2)cc1 (configuration not stated)	-	-6.4
